The values below come from PubChem BioAssay AID492948 (National Center for Advancing Translational Sciences (NCATS), 2010).

Results filed as inconclusive are left out. Activity calls are given as the source filed them. Calls follow the shape of the dose curve; as a rule, active = well fitted activation curve with a large enough effect; inconclusive = small, poorly fitted or top-dose-only effect; inactive = no such curve, though single readings can be large or run the other way.

A short description of this test: qHTS Assay for Agonists of the Relaxin Receptor RXFP1: V1B Hit Validation.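 Also: counter-screen in HEK293 cells expressing V1B rather than RXFP1 for selectivity; nearly all actives have a fitted effect of over 65% in size.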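 As to activation: cAMP accumulation with PDE4 inhibitor Ro 20-1724 present during compound exposure.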 To be noted: HEK293 V1B cells, cAMP TR-FRET, 30 min; series mostly up to 115 µM. The procedure, abridged: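 cAMP accumulation, read by TR-FRET competition after lysis, in V1B-expressing HEK293 cells given compound for 30 min at 37C with Ro 20174 present. Responses scaled between buffer basal and 29 nM porcine relaxin; Hill-equation EC50.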
For orientation: Quantitative high-throughput screening tests each substance at several concentrations.
Potency is read from the fitted curve at half-maximal effect.

In the case of `O=C(Nc1ccccc1C(=O)NCCc1ccc(O)cc1)c1ccco1`, the Potency result was “inactive”. `c1ccc(COn2nnc3ccccc32)c(COn2nnc3ccccc32)c1`: the Potency entry is “inactive”. Then `CN(C)c1ccc(C(=S)N2CCN(S(=O)(=O)c3ccccc3)CC2)cc1`, with “inactive”; and `CC[N+](CC)(CCCCS(=O)(=O)[O-])CCNP1(=O)C=C(c2ccccc2)OC(c2ccccc2)=C1`, with 38.9 µM (active).

In the case of `COc1ccc(/C=C2/SC(=O)N(CC(=O)Nc3cc(C)on3)C2=O)cc1OC`, the Potency result was “inactive”. For the molecule `NS(=O)(=O)c1ccc(CCNC(=O)C2CCN(c3ncnc4c3nc3n4CCCCC3)CC2)cc1`, the Potency was 38.9 µM (active). As to `CC(C(=O)OCC(=O)N(C)C1(C#N)CCCCC1)N1C(=O)c2ccccc2C1=O` (configuration not stated), the Potency is 13.8 µM (active). Then `CC(NC(=O)c1ccccc1NC(=O)c1ccco1)C(=O)O` (configuration not stated), with “inactive”; and `CCCC(=O)Nc1ncnc2c1ncn2[C@@H]1O[C@@H]2OP(=O)(O)OC[C@H]2[C@H]1OC(=O)CCC`, with 0.868 µM (active); and `Nc1ncnc2c1ncn2[C@@H]1O[C@H](COS(=O)(=O)O)[C@@H](O)[C@H]1O`, with 6.9 µM (active). Regarding `Nc1c(S(=O)(=O)O)cc(NC(=O)c2ccccc2)c2c1C(=O)c1ccccc1C2=O`, the Potency result is “inactive”. As to `O=C(Nc1ccccc1C(=O)N1CCOCC1)c1ccco1`, the Potency result was “inactive”.

Take `Nc1c(Cl)cc(-c2[nH]c3cc(C(=O)NCCO)ccc3c(=O)c2O)cc1Cl`: the Potency was 34.6 µM (active). As for `O=C(Nc1ccccc1C(=O)O)c1ccc(NC(=O)C2CC2)cc1`, the Potency result was “inactive”. The same measure for `Cc1cccc2cc(C#N)c(SCC(=O)NCc3cccs3)nc12`: 19.4 µM (active); for `CCCC(=O)Nc1ncnc2c1ncn2[C@@H]1O[C@@H]2COP(=O)(O)O[C@H]2[C@H]1OC(=O)CCC`: 1.38 µM (active). Take `COc1cc(-c2nnc(SCC(=O)N(C)C3CCS(=O)(=O)C3)o2)cc(OC)c1OC` (configuration not stated): the Potency entry was “inactive”. With `Cc1ccc2[nH]c3c(=S)nc[nH]c3c2c1`, the Potency was 6.15 µM (active).

Regarding `COc1ccc(CN2C(=O)c3cccnc3C2=O)cc1S(=O)(=O)N1CCCCC1C` (configuration not stated), the Potency was 8.68 µM (active). As to `COC(=O)Cn1cnc2c(C#N)c3n(c2c1=O)CCCC3`, the Potency is 21.9 µM (active). For `CCN(CC)S(=O)(=O)c1ccc2c(c1)nc(SCc1nc3ccsc3c(=O)[nH]1)n2CC`, the Potency is 0.245 µM (active). Then `Cc1cc(C(=O)OCC(=O)c2ccc(Br)s2)no1`, with 21.8 µM (active); and `Cc1ccc(-c2ccc3nnc(SCC(=O)NCC4CCCO4)n3n2)cc1` (configuration not stated), with “inactive”; and `Cc1ccc(-n2c(=S)[nH]c3sc4c(c3c2=O)CCC4)cc1`, with 6.15 µM (active). The same measure for `O=C(O)CSc1ccnc2cc(Cl)ccc12`: 21.8 µM (active); for `CCOC(=O)CNC(=O)CSc1ccc2nnc(-c3cccnc3)n2n1`: “inactive”. Then `CCNc1nc(NCC)nc(N(C)/N=C/c2ccco2)n1`, with “inactive”; and `COc1cccc(C(=O)CSc2nnc(-c3cc(OC)cc(OC)c3)o2)c1`, with 10.9 µM (active). Regarding `Brc1ccc2ncnc(NCc3cccnc3)c2c1`, the Potency is 38.9 µM (active). The same measure for `O=S(=O)(Nc1ccccc1C(F)(F)F)c1ccc(-c2ccccn2)s1`: 21.9 µM (active); for `CN(C)c1ccc(NC(=O)C2C3C=CC(C3)C2C(=O)O)cc1` (configuration not stated): “inactive”; for `CCOC(=O)CNC(=O)CSc1nc2c(C)cccc2cc1CC`: 17.3 µM (active). Regarding `CCN(CC)S(=O)(=O)c1cccc(N=Nc2c(O)c3ccccc3oc2=O)c1`, the Potency was 27.5 µM (active).

With `COC(=O)c1nc2ccc(N3CCOCC3)cc2c(C)c1C(=O)OC`, the Potency was 34.6 µM (active).

Consider `COc1ccc(S(=O)(=O)Nc2ccccn2)c(C)c1C`, for which the Potency result is “inactive”. For `O=C(Nc1ccccc1C(=O)Nc1ccccc1)c1ccco1`, the Potency entry is “inactive”. The same measure for `Cc1ccc(CN(C)C(=O)c2ccccc2NC(=O)c2ccccc2)o1`: “inactive”.
